Source: PubChem BioAssay AID602144 (Vanderbilt Specialized Chemistry Center, 2011)
Unmarked numbers belong to inactive results. Activity calls are given as the source filed them. Cut-off read from the data, not from the text of the source: active = remaining activity below about 50%; inactive = the rest.

Biological target: Phospholipase D1 (Homo sapiens) (UniProt Q13393)
Test: PLD1 inhibitors in cells, Calu-1 cells, single concentration (AID 602144);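 note: tested at 200 nM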
Conditions: cellular PLD1 activity, hits give low values

Chain of Phospholipase D1 (Homo sapiens) (Q13393 whole entry, looked up): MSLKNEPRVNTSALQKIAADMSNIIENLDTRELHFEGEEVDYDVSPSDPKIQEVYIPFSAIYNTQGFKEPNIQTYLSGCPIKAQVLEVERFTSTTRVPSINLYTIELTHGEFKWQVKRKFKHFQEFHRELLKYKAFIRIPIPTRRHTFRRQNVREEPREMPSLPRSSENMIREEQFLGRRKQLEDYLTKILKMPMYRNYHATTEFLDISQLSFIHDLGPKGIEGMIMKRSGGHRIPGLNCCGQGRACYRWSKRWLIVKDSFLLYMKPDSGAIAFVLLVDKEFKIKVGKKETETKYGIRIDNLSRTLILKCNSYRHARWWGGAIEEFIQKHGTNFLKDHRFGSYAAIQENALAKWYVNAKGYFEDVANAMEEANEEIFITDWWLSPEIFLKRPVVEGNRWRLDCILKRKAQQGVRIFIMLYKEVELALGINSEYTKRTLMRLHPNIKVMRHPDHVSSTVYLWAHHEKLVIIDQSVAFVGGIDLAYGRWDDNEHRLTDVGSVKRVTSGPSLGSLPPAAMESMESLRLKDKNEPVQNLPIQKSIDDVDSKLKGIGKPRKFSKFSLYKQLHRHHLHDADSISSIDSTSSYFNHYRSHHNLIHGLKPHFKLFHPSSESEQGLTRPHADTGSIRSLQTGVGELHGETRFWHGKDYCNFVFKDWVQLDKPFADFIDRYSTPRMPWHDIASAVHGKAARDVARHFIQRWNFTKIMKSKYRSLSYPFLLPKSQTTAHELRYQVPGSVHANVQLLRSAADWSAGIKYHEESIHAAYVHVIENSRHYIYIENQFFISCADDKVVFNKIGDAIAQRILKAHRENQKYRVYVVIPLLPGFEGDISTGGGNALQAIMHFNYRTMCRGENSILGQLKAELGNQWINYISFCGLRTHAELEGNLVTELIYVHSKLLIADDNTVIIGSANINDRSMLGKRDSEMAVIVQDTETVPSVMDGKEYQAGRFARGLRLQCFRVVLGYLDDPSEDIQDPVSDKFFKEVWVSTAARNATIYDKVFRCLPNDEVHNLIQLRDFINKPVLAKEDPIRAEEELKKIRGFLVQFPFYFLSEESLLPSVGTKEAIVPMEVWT
Chain of Phospholipase D1 (Homo sapiens) (Q13393 whole entry, looked up): as above

Structure (SMILES) | remaining activity
O=C1c2ccccc2C(=O)N1CCCN1CCC2(CC1)C(=O)NCN2c1ccccc1 | 84.6%
C[C@@H](CN1CCC2(CC1)C(=O)NCN2c1ccccc1)NC(=O)[C@@H]1C[C@H]1c1ccccc1 | 70.5%
C[C@H](CN1CCC2(CC1)C(=O)NCN2c1ccccc1)NC(=O)c1ccc(F)cc1 | 34.8% (active)
O=C(NCCN1CCC2(CC1)C(=O)NCN2c1cccc(F)c1)c1ccc(Cl)cc1Cl | 110%
CCCCOc1ccc(C(=O)NCCN2CCC3(CC2)C(=O)NCN3c2cccc(F)c2)cc1 | 110%
O=C1c2ccccc2C(=O)N1CCN1CCC2(CC1)C(=O)NCN2c1ccccc1 | 102%
CC(C)[C@@H](CN1CCC2(CC1)C(=O)NCN2c1ccccc1)NC(=O)c1ccc2ccccc2c1 | 20.7% (active)
O=C(Cc1cccs1)NCCN1CCC2(CC1)C(=O)NCN2c1cccc(F)c1 | 89.8%
O=C(CCN1CCC2(CC1)C(=O)NCN2c1ccccc1)Nc1cnc2ccccc2c1 | 123%
O=C(NCCN1CCC2(CC1)C(=O)NCN2c1cccc(Cl)c1)c1cnc2ccccc2c1 | 55.4%
O=C(NCCN1CCC2(CC1)C(=O)NCN2c1cccc(F)c1)c1ccc2c(c1)C(=O)OC2=O | 102%
O=C(CCc1ccc(F)cc1)NCCN1CCC2(CC1)C(=O)NCN2c1ccccc1 | 69.5%
CC(C)[C@@H](CN1CCC2(CC1)C(=O)NCN2c1ccccc1)NC(=O)c1ccc(F)cc1 | 41.3% (active)
O=C(C1CC1c1ccccc1)N1CC(N2CCC3(CC2)C(=O)NCN3c2ccccc2)C1 (configuration not stated) | 94.4%
O=C(NCCN1CCC2(CC1)C(=O)NCN2c1ccccc1)c1ccc2c(c1)C(=O)OC2=O | 103%
C[C@H](CN1CCC2(CC1)C(=O)NCN2c1ccccc1)NC(=O)c1cc(Br)c(Br)o1 | 71.8%
O=C(c1ccc2ccccc2c1)N1CC(N2CCC3(CC2)C(=O)NCN3c2ccccc2)C1 | 82.4%
C[C@@H](CN1CCC2(CC1)C(=O)NCN2c1ccc(F)c(F)c1)NC(=O)c1cc2cc(F)ccc2[nH]1 | 0% (active)
O=C(C#Cc1ccccc1)NCCN1CCC2(CC1)C(=O)NCN2c1ccccc1 | 87.1%
O=C(NCCN1CCC2(CC1)C(=O)NCN2c1ccccc1)c1ccc2c(c1)OCO2 | 92.4%
O=C(NCCN1CCC2(CC1)C(=O)NCN2c1cccc(F)c1)c1c(F)cccc1F | 80.5%
O=C(NCCN1CCC2(CC1)C(=O)NCN2c1ccccc1)c1ccc(F)cc1O | 107%
